Screening data deposited in PubChem by National Center for Advancing Translational Sciences (NCATS).
A selection: hits, their analogues and other compounds. The true share with any hit is near 21%.
Shiga toxin inh: A qHTS for Small Molecule Inhibitors of Shiga Toxin; 9.2% of 290,000 active; inhibition, % at 38.7 µM; AID 2315, 2010; Vero cells, Shiga toxin protein synthesis inhibition reporter; in the data active means inhibition mostly above about 28%, no sharp cut-off; inactive means mostly below about 43%; further: 0% is about no effect
SARS PLP yeast: qHTS of Yeast-based Assay for SARS-CoV PLP; S. cerevisiae expressing SARS-CoV PLpro, growth rescue; Potency, µM (series often up to 32.9 µM), without a hit: at the highest dose activity, positive = growth rescue, actives largely listed as activators; 0.19% of 330,000 active; calls by dose curve; further: potency means the concentration at half of the fitted maximal effect; 0% is about no effect; nearly all actives have a fitted effect of over 55% in size
Pf growth 48h: Primary qHTS for delayed death inhibitors of the malarial parasite plastid, 48 hour incubation | P. falciparum luciferase growth in erythrocytes, 48 h | Potency, µM (titrated, usually from 28.7 µM), without a hit: at the top dose activity change, negative = inhibition, hits mostly inhibitors | 5.9% of 310,000 active; further: potency means the concentration at half of the fitted maximal effect; on the % scale 0 is the no-effect control and ±100 the full control effect
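Luciferase-expressing parasites in RBCs, 2% Hct / 0.1% parasitemia final; RPMI 1640 + 0.5% Albumax; 37 C, 5% CO2, one generation; luminescence read-out, lower signal = inhibition.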
Pf growth 96h: Primary qHTS for delayed death inhibitors of the malarial parasite plastid, 96 hour incubation; P. falciparum luciferase reporter growth, 96 h; Potency, µM (titrated, usually from 28.7 µM), inactives show top-dose activity change, negative = inhibition, actives largely listed as inhibitors; 6.9% of 320,000 active; AID 504834, 2011; further: potency means the concentration at half of the fitted maximal effect; on the % scale 0 is the no-effect control and ±100 the full control effect
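Infected RBCs, 2% Hct / 0.05% parasitemia final; luciferase-reporter P. falciparum; cpd 96 h, 37 C, 5% CO2; luciferase detection reagent; luminescence.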
NS1 function inh: qHTS Assay for Inhibitors of Influenza NS1 Protein Function. Potency, µM (highest dose often 46.1 µM), for the others: top-dose activity, positive = more growth. AID 2326, 2010. 0.4% of 270,000 active; calls by dose curve; further: potency means the concentration at half of the fitted maximal effect; actives are rising curves; nearly all actives have a fitted effect of over 50% in size
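S. cerevisiae expressing influenza A NS1, grown in glucose, washed, then diluted 1:100 into pH 6.0 -URA galactose medium with 23 nl compound. Growth recovery read as OD600; NS1-free strain serves as control.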
CHX counter: Cycloheximide Counterscreen for Small Molecule Inhibitors of Shiga Toxin. cell reporter, cycloheximide protein synthesis inhibition counterscreen. max response, %. 12% of 300,000 active; in the data active means max response mostly above about 13%, no sharp cut-off; inactive means mostly below about 14%; further: read at 38.3 µM for the half of the compounds with a filed dose; 0% is about no effect
* = called active by the depositor; u = inconclusive; x = no result given; [ ] = another dose, or the depositor's remark. Unless noted, the call rests on the fitted dose curve; in most records, active means well fitted inhibition curve with a large enough effect; inconclusive means small, poorly fitted or top-dose-only effect, or another doubt; inactive means no such curve, though single readings can be large or run the other way.

SMILES | Shiga toxin inh | SARS PLP yeast | Pf growth 48h | Pf growth 96h | NS1 function inh | CHX counter
C(=N\NC1=Nc2cccc3cccc1c23)/c1ccccc1 | 42.7* | 7.0% | 329.9% | 323.0% | 4.3% | 86.8*
CC(C)CN(C(=O)CN1C(=O)NC(c2ccccc2)(c2ccccc2)C1=O)C1CCS(=O)(=O)C1 (stereo not drawn) | x | 11.7% | u | u | x | x
O=C(c1cc(C(=O)NCc2ccccc2)c(=O)n(Cc2ccccc2)c1)c1cc(Cl)ccc1O | -11.2 | 8.0% | 2.33µM* | 0.657µM* | 6.3% | 7.4
CC(=O)c1nnn(-c2ccc([N+](=O)[O-])cc2C)c1C | 11.6 | -2.6% | 16.8% | -6.3% | x | 11.0
C=CCn1c(O)c(C=Nc2ccc(CN3CCCCC3)cc2)c(=O)[nH]c1=S | 13.3 | 0.5% | 15.2% | 1.6% | 3.0% | -1.2
CC(=O)c1ccc(OCc2cc(C(=O)N(C)C3CCOC3)no2)cc1 (stereo not drawn) | -8.0 | -0.3% | 4.8% | 11.7µM* | 1.8% | 3.5
O=C(CSc1nccn1-c1ccccc1)Nc1ccc2c(c1)OCO2 | 67.6* | -7.8% | 18.3% | 48.8% | -89.2% | 70.1*
CCN(CC)S(=O)(=O)c1ccc(N2CCCC2)c(NC(=O)C2=NN(c3ccccc3)C(=O)CC2)c1 | x | -3.9% | 10.4µM* | 14.7µM* | x | x
COCCNC(=O)/C(=C/c1ccccc1Cl)c1ccccc1 | -2.7 | 17.9% | -3.0% | 74.9% | -6.4% | -2.4
Cc1cc(C(=O)OCC(=O)NCCCN2CCCC2=O)c2ccccc2n1 | -4.7 | 2.6% | 4.1% | 82.6% | -2.9% | -2.0
CCOc1ccc(CN2CCNC(=O)C2CC(=O)NCCN2CCOC2=O)cc1 (stereo not drawn) | -26.1 | 3.0% | 9.6% | 22.3% | 19.5% | -0.9
O=C(c1ccc(=O)n(Cc2ccc(Cl)c(Cl)c2)c1)N1CCOCC1 | -9.6 | 4.8% | 17.5% | -4.7% | 15.8% | -3.5
O=c1oc2ccccc2cc1-c1nc2ccccc2o1 | 71.0* | -2.9% | 43.9% | 1.5% | -43.6% | 37.8*
COc1ccc(Br)c(C(=O)N2CCN(S(=O)(=O)c3cccs3)CC2)c1 | -9.3 | 0.7% | 3.7µM* | 24.7% | 16.7% | 7.4
O=C(O)[C@H](CC(=O)N1C[C@H]2CCCC[C@H]2C1)Cc1ccccc1 | x | x | -10.7% | 5.8% | x | x
CC(=O)Nc1ccc(S(=O)(=O)N(C)CC(=O)N/N=C/c2cccc(O)c2)cc1 | 19.3 | 0.5% | -19.1% | 19.9% | -3.1% | 1.0
Cn1cc(SCC(=O)N2CCOCC2)c2ccccc21 | 92.7* | -3.4% | 52.8% | 10.7% | -0.3% | 21.7*
CC(C)CC(COCc1ccc(Cl)cc1)N1CCN(C(=O)c2ccc(Cl)cc2Cl)CCC1=O (stereo not drawn) | 13.2 | -52.6% | 10.4µM* | u | x | 4.8
O=C(NCc1ccccc1)c1cccc(COc2cccc(Cl)c2)c1 | 3.8 | -13.6% | 20.3% | -4.5% | -11.4% | -1.6
CC(C)(C)C(=O)NNC(=O)CCCOc1ccc(Cl)cc1Cl | -6.5 | 3.1% | -12.3% | u | 0.0% | -1.7
COc1ccc(CN2CCC(C)CC2)cc1OCc1ccccc1 | 0.9 | -0.8% | u | 5.8% | 3.0% | 0.5
O=Nc1c(-c2c(O)[nH]c3cc(Br)ccc23)[nH]c2ccccc12 | 29.8* | -29.5% | 4.15µM* | 4.65µM* | -20.5% | 29.8*
CC1=C(C)C(=O)C(CCCCC#CCCCC#CCO)=C(C)C1=O | -12.4 | 6.3% | 13.1µM* | 9.28µM* | -19.2% | -1.8
COc1ccc(NC(=O)c2ccc(CNc3c(N4CCCC4)c(=O)c3=O)cc2)cc1Cl | -19.0 | 1.8% | u | u | 6.1% | -2.4
CCOC(=O)c1c(/N=C/C2=C(O)CC(C)(C)CC2=O)sc(C(C)=O)c1C | 56.8* | -1.5% | 21.9% | 34.2% | -9.0% | 23.2*
COc1ccc(N2C(=S)NC3CS(=O)(=O)CC32)cc1 (stereo not drawn) | 14.8 | 1.2% | u | 0.2% | -0.2% | 5.3
O=C(c1ccc(F)cc1)C1CCN(CCn2c(=O)[nH]c3ccccc3c2=O)CC1 | -3.6 | x | x | x | x | -3.7
O=C(Cc1cccs1)Nc1nc(-c2ccc(F)cc2F)cs1 | 52.7 | -17.2% | x | u | -20.5% | 11.5
COc1ccc(/C=N/Nc2nc(-c3cccnc3)nc3ccccc23)cc1OC | 62.4* | -1.7% | 6.57µM* | u | 10.9% | 31.1*
COC(=O)c1c(NC(=O)CSc2ncn[nH]2)sc(C)c1C | x | -0.1% | 17.3% | -1.2% | x | x
